The text below walks through data of the supplement of paper PMC13094657.

The test system of test [1] is MDA-MB-231. In words: cell viability relative to vehicle unstimulated control (fraction); higher = more viable cells. The note with it: pre-treatment time: 18 h then 24 h IFNg/TNF.
Test [2] deals with MDA-MB-231. Description: kynurenine production, fold change vs DMSO IFNg/TNF control; higher = more kynurenine produced (less inhibition). The note with it: pre-treatment time: 18 h then 24 h IFNg/TNF. Put shortly: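 After trichloroacetic acid and p-dimethylaminobenzaldehyde treatment, supernatants were read at 492 nm, with 0–100 μM standards. These came from MDA-MB-231 cells (7 × 10^4/well, 96-well plates) pre-treated 18 h with natural products in 0.1% DMSO and then exposed 24 h to IFNγ (1 U/ml) and TNF (6.25 ng/ml) at 37°C. Values for kynurenine production are fold changes over same-plate cytokine-stimulated vehicle wells, averaged over duplicate plates in the first screening round.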

SMILES strings stand for the structures. ± gives the standard deviation of the averaged measurements.
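Wherever cell viability relative to vehicle unstimulated control is given: viability of the cells left after supernatant collection, read with Deep Blue dye added for 4 h, as absorbance at 570 nm minus 600 nm.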

Regarding `O=C(O)/C=C/c1ccccc1O` [O-coumaric acid] (compound dose: 10 uM), the cell viability in test [1] amounted to 0.976 ± 0.097. The kynurenine production in test [2] was found to be 0.9916 ± 0.006.

Take `CC[C@@H](C(=O)[C@@H](C)[C@@H](O)[C@H](C)CCc1ccc(C)c(O)c1C(=O)O)[C@H]1O[C@](CC)([C@H]2CC[C@](O)(CC)[C@H](C)O2)C[C@@H]1C` [Lasalocid] (compound dose: 10 uM): in test [1], the cell viability was 0.877 ± 0.017. Moreover, the kynurenine production in test [2] was found to be 0.509 ± 0.022.

Turning to `C[C@@]12CCc3occc3[C@H]1CC[C@@]13C[C@@H](CC[C@H]12)[C@@](O)(CO)C3` [Cafestol] (compound dose: 10 uM), the cell viability in test [1] worked out at 1.03 ± 0.067. Also, the kynurenine production in test [2] is 0.75 ± 0.4.

With `O[C@H]1[C@H]2c3cc4c(cc3CN3CC[C@H](C[C@@H]1O)[C@H]23)OCO4` [Dihydrolycorine] (compound dose: 10 uM), the cell viability in test [1] was determined as 0.961 ± 0.041. For the same molecule, the kynurenine production in test [2] stood at 0.723 ± 0.022.

`COc1cc2c(cc1O)C(Cc1ccc(O)cc1)[N+](C)(C)CC2` (stereo not drawn) [Magnocurarine] (compound dose: 10 uM): in test [1], the cell viability was determined as 1.02 ± 0.014. For the same molecule, in test [2], the kynurenine production is 0.937 ± 0.083.

On to `C[C@@H]1C[C@@H]([C@@H](O)C(C)(C)O)O[C@H]2C[C@@]3(C)C(=C12)C[C@H](O)[C@H]1[C@@]2(C)CCC(=O)C(C)(C)[C@@H]2CC[C@@]13C` [Alisol F] (compound dose: 10 uM), for which the cell viability in test [1] is 0.991 ± 0.032. In test [2], the kynurenine production worked out at 0.848 ± 0.048.

`C[C@H]1[C@H](C)CC[C@]2(C(=O)O)CC[C@]3(C)C(=CC[C@@H]4[C@@]5(C)C[C@@H](O)[C@H](O)C(C)(C)[C@@H]5CC[C@]43C)[C@H]12` [Corosolic acid] (compound dose: 10 uM): the cell viability in test [1] is 1.07 ± 0.16. In addition, the kynurenine production in test [2] came to 1.19 ± 0.13.

Consider `C=C1CC[C@@H]2[C@](C)(CO)[C@H](O)CC[C@@]2(C)[C@@H]1/C=C/C1=CCOC1=O` [14-Deoxy-11,12-didehydroandrographolide] (compound dose: 10 uM), for which the cell viability in test [1] amounted to 0.857 ± 0.047. The kynurenine production in test [2] came to 0.921 ± 0.095.

Turning to `CC(=O)O[C@@H]1C[C@H](O)[C@@]23CO[C@@H](O)[C@]1(C)[C@@H]2C[C@@H](O)[C@]1(C)[C@@H]3C(=O)[C@H](OC(C)=O)[C@@]2(C)[C@H](c3ccoc3)C[C@H]3O[C@]321` [Toosendanin] (compound dose: 10 uM), the cell viability in test [1] is 0.858 ± 0.056. The kynurenine production in test [2] stood at 0.206 ± 0.03.

As for `CC(C)=CCC[C@](C)(O)[C@H]1CC[C@]2(C)[C@@H]1[C@H](O)C[C@@H]1[C@@]3(C)CC[C@H](O)C(C)(C)[C@@H]3[C@@H](O[C@@H]3O[C@H](CO)[C@@H](O)[C@H](O)[C@H]3O[C@@H]3O[C@H](CO)[C@@H](O)[C@H](O)[C@H]3O)C[C@]12C` [Ginsenoside Rf] (compound dose: 10 uM), in test [1], the cell viability was 0.9642 ± 0.0068. In test [2], the kynurenine production worked out at 0.749 ± 0.17.

On to `CC1(C)[C@@H](O[C@H]2O[C@H](C(=O)O)[C@@H](O)[C@H](O)[C@H]2O[C@@H]2O[C@H](C(=O)O)[C@@H](O)[C@H](O)[C@H]2O)CC[C@]2(C)[C@H]3C(=O)C=C4[C@@H]5C[C@@](C)(C(=O)O)CC[C@]5(C)CC[C@@]4(C)[C@]3(C)CC[C@@H]12` [Ammonium glycyrrhizinate] (compound dose: 10 uM), for which, in test [1], the cell viability was determined as 0.952 ± 0.033. The kynurenine production in test [2] came out at 0.801 ± 0.2.

As to `O=C(O)c1cccnc1` [Nicotinic acid] (compound dose: 10 uM), in test [1], the cell viability was determined as 0.917 ± 0.043. In addition, the kynurenine production in test [2] worked out at 0.945 ± 0.13.

`CSC(=O)OCC1=C[C@@H]2OC(=O)C3=CO[C@@H](O[C@@H]4O[C@H](CO)[C@@H](O)[C@H](O)[C@H]4O)[C@H]1[C@@H]32` [Paederoside] (compound dose: 10 uM): the cell viability in test [1] was determined as 1.14 ± 0.027. Besides, the kynurenine production in test [2] was found to be 0.937 ± 0.11.

For the molecule `COc1cc2c(cc1O)C(Cc1ccc(O)cc1)NCC2` (stereo not drawn) [Coclaurine] (compound dose: 10 uM), in test [1], the cell viability worked out at 0.988 ± 0.044. The kynurenine production in test [2] is 1.04 ± 0.062.

With `C/C=C(/C)C(=O)O[C@H]1C(C)=C[C@]23C(=O)[C@@H](C=C(COC(C)=O)[C@@H](O)[C@]12O)[C@H]1[C@@H](C[C@H]3C)C1(C)C` [20-O-Acetylingenol-3-angelate] (compound dose: 10 uM), the cell viability in test [1] is 1.1 ± 0.091. Besides, in test [2], the kynurenine production was 0.874 ± 0.053.

Turning to `O[C@@H]1[C@@H](O)[C@@H](OC/C=C/c2ccccc2)O[C@H](CO[C@@H]2OC[C@H](O)[C@H](O)[C@H]2O)[C@H]1O` [Rosavin] (compound dose: 10 uM), in test [1], the cell viability is 1.003 ± 0.0045. For the same molecule, in test [2], the kynurenine production is 0.882 ± 0.2.

Regarding `C=C(C)[C@@H]1CC[C@]2(C)CC[C@]3(C)[C@H](CC[C@@H]4[C@@]5(C)CC[C@H](O)C(C)(C)[C@@H]5CC[C@]43C)[C@@H]12` [Lupeol] (compound dose: 2 uM), the cell viability in test [1] was determined as 0.861 ± 0.041. In test [2], the kynurenine production was 0.921 ± 0.085.

With `C=C1C(=O)[C@@]23[C@H](O)C[C@@H]4C(C)(C)C(=O)CC[C@@]4(C)[C@@H]2CC[C@@H]1[C@H]3O` [Glaucocalyxin A] (compound dose: 10 uM), the cell viability in test [1] stood at 0.832 ± 0.078. The kynurenine production in test [2] is 0.109 ± 0.029.

Regarding `COC(=O)C1=CO[C@@H](O[C@@H]2O[C@H](CO)[C@@H](O)[C@H](O)[C@H]2O)[C@H]2[C@@H]1[C@H](O)C[C@]2(C)OC(C)=O` [Barlerin] (compound dose: 10 uM), the cell viability in test [1] amounted to 1.01 ± 0.02. Moreover, the kynurenine production in test [2] is 0.884 ± 0.11.
